{"source": "PubChem BioAssay (Tox21)", "note": "Calls of active or inactive are those of the source. The call rests on the fitted dose curve; in most records, active means well fitted activation curve with a large enough effect in the repeat runs; inconclusive means weak or mixed curves; inactive means flat fitted curve, though single readings scatter. On the % scale 0 is the no-effect control and ±100 the full control effect."}
{"assay": "Caspase-3/7 induction in CHO-K1 cells by small molecules, qHTS assay (AID 1346980); further: nearly all actives have a fitted effect of over 15% in size", "details": "CHO-K1 caspase-3/7 induction, Caspase-Glo luminescence, 17 h; series mostly up to 92.4 µM; caspase-3/7 activation: at the top concentration", "outline": "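Wild-type CHO-K1 cells exposed to compounds for 17hr at 37 C, 5% CO2. Caspase-3/7 activity then measured by Caspase-Glo 3/7 luminescence after 30min at room temperature.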"}
{"smiles": "c1ccc2c(c1)OCC(C1=NCCN1)O2", "note": "(configuration not stated)", "caspase-3/7 activation": "-3.82% [at 42.5 µM] (inactive)"}
{"smiles": "CC(C)CCCCCOC(=O)c1ccccc1C(=O)OCCCCCC(C)C", "caspase-3/7 activation": "-4.11% (inactive)"}
{"smiles": "CC(C)CC(C)N", "note": "(configuration not stated)", "caspase-3/7 activation": "-0.107% (inactive)"}
{"smiles": "CC(C)CBr", "caspase-3/7 activation": "0.645% (inactive)"}
{"smiles": "CCOC(=O)c1ccccc1S(=O)(=O)NC(=O)Nc1nc(Cl)cc(OC)n1", "caspase-3/7 activation": "0.295% (inactive)"}
{"smiles": "Cn1cc(C2=C(c3cn(C4CCN(Cc5ccccn5)CC4)c4ccccc34)C(=O)NC2=O)c2ccccc21", "caspase-3/7 activation": "-0.534% [at 42.5 µM] (inactive)"}
{"smiles": "CN(CCCC(O)c1cccnc1)N=O", "note": "(configuration not stated)", "caspase-3/7 activation": "-0.774% (inactive)"}
{"smiles": "CC(C)N1C(=O)N(c2ccccc2)CSC1=NC(C)(C)C", "caspase-3/7 activation": "-2.64% (inactive)"}
{"smiles": "CCCCCCCCCCBr", "caspase-3/7 activation": "-0.0989% (inactive)"}
{"smiles": "Nc1ccc(Sc2ccc(N)cc2)cc1", "caspase-3/7 activation": "-2.33% (inactive)"}
{"smiles": "N#CCCO", "caspase-3/7 activation": "0.14% (inactive)"}
{"smiles": "Oc1ccc(C(c2ccc(O)cc2)(C(F)(F)F)C(F)(F)F)cc1", "Potency": "inactive"}
{"smiles": "Brc1c(Br)c(Br)c(Oc2c(Br)c(Br)c(Br)c(Br)c2Br)c(Br)c1Br", "caspase-3/7 activation": "3.41% [at 19 µM] (inactive)"}
{"smiles": "CN(C)S(=O)(=O)N(SC(F)(Cl)Cl)c1ccccc1", "caspase-3/7 activation": "-5.15% (inactive)"}
{"smiles": "N#CC(Cl)Cl", "caspase-3/7 activation": "-0.496% (inactive)"}
{"smiles": "Nc1ccc(Cc2ccc(N)c(Cl)c2)cc1Cl", "caspase-3/7 activation": "1.06% (inactive)"}
{"smiles": "CCC(C)c1cc([N+](=O)[O-])cc([N+](=O)[O-])c1OC(=O)C=C(C)C", "note": "(configuration not stated)", "caspase-3/7 activation": "-1.25% (inactive)"}
{"smiles": "Cc1cc(C)c(C2=C(OC(=O)CC(C)(C)C)C3(CCCC3)OC2=O)c(C)c1", "caspase-3/7 activation": "0.652% (inactive)"}
{"smiles": "COc1ccc(N)cc1N", "Potency": "inactive"}
{"smiles": "S=C=Nc1cccc2ccccc12", "caspase-3/7 activation": "0.135% (inactive)"}
{"smiles": "Nc1ccc(Cl)cc1C(=O)c1ccccc1", "caspase-3/7 activation": "9.96% (inactive)"}
{"smiles": "CC(=[OH+])/C=C(/C)[O-].CC(=[OH+])/C=C(\\C)[O-].CC(=[OH+])/C=C(\\C)[O-].[Al]", "caspase-3/7 activation": "-0.595% (inactive)"}
